# Source: PubChem BioAssay
# GBA activity = alters purified human glucocerebrosidase activity | P04062 | purified enzyme, resorufin glucoside fluorescence (screen aimed at inhibitors), 20 min | Potency, µM | 48,000 compounds, 1.1% hits; in the data active means potency below about 15 µM; inconclusive means mostly about 16 µM to 33 µM;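 further: the screen sought inhibitors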
# Target sequence (P04062 whole entry, looked up): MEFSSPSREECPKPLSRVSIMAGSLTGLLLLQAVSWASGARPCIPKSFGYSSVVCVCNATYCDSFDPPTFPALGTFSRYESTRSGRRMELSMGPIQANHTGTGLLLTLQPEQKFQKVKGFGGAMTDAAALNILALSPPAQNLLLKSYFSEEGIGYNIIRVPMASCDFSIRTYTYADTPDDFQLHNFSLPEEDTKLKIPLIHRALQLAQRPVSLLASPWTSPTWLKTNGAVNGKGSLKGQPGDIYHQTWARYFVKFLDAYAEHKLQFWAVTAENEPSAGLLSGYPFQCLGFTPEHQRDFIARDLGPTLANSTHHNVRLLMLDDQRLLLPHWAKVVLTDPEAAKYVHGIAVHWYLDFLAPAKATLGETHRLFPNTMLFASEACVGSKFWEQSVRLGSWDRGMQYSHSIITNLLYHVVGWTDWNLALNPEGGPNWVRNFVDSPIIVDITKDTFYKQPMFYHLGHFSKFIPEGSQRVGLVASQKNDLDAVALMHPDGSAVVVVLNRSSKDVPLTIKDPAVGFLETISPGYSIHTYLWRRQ
#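 Compounds titrated against 0.2 nM normal enzyme, 30 uM resorufin beta-D-glucopyranoside substrate, citrate/phosphate buffer with taurocholate and tween-20, pH 5.9. Reaction ran 20 min at room temperature; fluorescence (Ex 548/Em 600) gave AC50.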
# PK Bst = modulators of Bacillus stearothermophilus pyruvate kinase | purified pyruvate kinase, luminescence ATP production; ribose 5-phosphate activator present at AC10 | Potency, µM | 51,000 compounds, 1.2% hits; in the data active means potency below about 11 µM; inconclusive means mostly about 12 µM to 25 µM;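 the screen sought inhibitors and activators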;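 further: scaled between full activation by ribose 5 phosphate and full inhibition by luteolin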
# Active calls of the source: *; i = inactive; ? = inconclusive; . = no result given. In the library only some 2.3% were active in any assay of this set; here they are far more common. Potency means the concentration at half of the fitted maximal effect.
SMILES,GBA activity,PK Bst
CCOC(=O)N1CCC(NC(=O)c2cccc3c2C(=O)N(Cc2cccnc2)C3)CC1,>77,>57
O=C(Nc1ccc(-c2noc(CCc3ccccc3)n2)cc1)c1cccnc1,14*,>57
CCCCN(C)S(=O)(=O)c1ccc(C(=O)Nc2nnc(-c3cccs3)o2)cc1,8.2*,>57
COc1cc2c(cc1OC)C(=NCCC(=O)O)NC(C)(C)C2,>77,>57
COc1ccc2c(c1)-c1nc(NC(=O)c3ccco3)sc1CC2,>77,.
Brc1ccc(-c2nc(-c3ccccc3)no2)o1,?,i
CCOc1cccc2cc(-c3nnc(NCc4ccco4)s3)c(=O)oc12,>77,.
COc1ccc(S(=O)(=O)N2CCCC(C(=O)Nc3cccnc3)C2)cc1Cl (stereo not given),?,>57
Cc1ccc(S(=O)(=O)N2CCOCC2)cc1C(=O)Nc1nc(-c2cccnc2)cs1,>77,8.6*
O=C(NC1CC2CCC1C2)C1COc2ccccc2O1 (stereo not given),>77,>57
Cc1ccc(C(=O)/C=C/Nc2ccccc2C(N)=O)o1,>77,6.1*
O=C(CSc1nnc2sc3ccccc3n12)c1ccco1,>77,i
Clc1ccc(-c2nnc3sc(Cc4cccs4)nn23)c(Cl)c1,.,9.5*
Cc1cc(C(c2nnnn2Cc2ccccc2)N2CCOCC2)c(C)n1-c1ccc2c(c1)OCO2 (stereo not given),.,>57
O=c1c2ccccc2[nH]c(=S)n1C1CCCCC1,14*,>57
Cc1cc(N2CCCCC2)n2ncc(-c3ccc(Cl)cc3)c2n1,?,i
O=C(Cn1nnc(-c2ccccc2F)n1)Nc1ccc(S(=O)(=O)NC2CCCC2)cc1,6.9*,>57
CCOC(=O)c1[nH]c(C)c(C(=O)Nc2ccc3c(c2)OCCO3)c1C,>77,>57
Cn1c(Br)nc2c1c(=O)n(CC(O)COc1ccccc1)c(=O)n2C (stereo not given),>77,>57
COC(=O)c1ccccc1NC(=O)CN1CCN(C23CC4CC(CC(C4)C2)C3)CC1,>77,>57
CCOc1ccc2nc(-c3ccccc3)[nH]c2c1,i,2*
Cc1cc(C)n(-c2ccc(C(=O)Nc3sccc3C(N)=O)cc2)n1,15*,i
CC(=O)c1sc(Nc2nc3ccc(F)cc3s2)nc1C,>77,?
Cc1cc(C)nc(N2CCC(C(=O)Nc3nnc(C)s3)CC2)n1,3*,>57
Cc1cc(NC(=O)c2ccccc2F)n(-c2nc3ccccc3[nH]2)n1,>77,>57
SMILES,GBA activity,PK Bst
COC(=O)c1ccccc1NC(=O)CN(C)S(=O)(=O)c1cc(C)ccc1OC,>77,>57
Cc1ccc(NC(=O)N2C(=O)C3(OCCO3)c3ccccc32)cc1,>77,>57
Clc1ccc(-c2nnc(NC3=NCCCCC3)o2)cc1,>77,6.4*
Cc1ccc2nc(-c3ccccn3)cc(C(=O)N3CCN(c4ncccn4)CC3)c2c1,>77,>57
O=C(Nc1nc2c(s1)CCCC2)Oc1ccccc1,>77,>57
O=C(Nc1nc(-c2ccccc2)cs1)C1CCCO1 (stereo not given),>77,>11
Cc1noc(C)c1S(=O)(=O)Nc1ccc(C(=O)NC2CCCCC2)cc1,4.1*,>57
O=C(O)c1ccc(COc2ccccc2Cl)cc1,>77,>57
CN(C)/C=N/c1sc2c(c1C#N)CCC2,>77,>57
CCn1nc(C(=O)OCC(=O)c2cc(C)n(Cc3cccs3)c2C)c2ccccc2c1=O,>77,.
NC1=NC(c2cn(-c3ccccc3)nc2-c2cccs2)n2c(nc3ccccc32)N1 (stereo not given),12*,>57
COc1ccc(-c2ccc(SCC(=O)N3CCOCC3)nn2)cc1,>77,i
CC(c1ccccc1F)n1cc(C(=O)NCCc2ccco2)nn1 (stereo not given),>77,>57
COc1ccc(N2CCN(C(=O)CNC(=O)Cn3c(C)cc4ccccc4c3=O)CC2)cc1,>77,>57
Cc1nn(-c2ccccc2)c(Cl)c1C1C(C#N)=C(N)OC2=C1C(=O)CCC2 (stereo not given),i,>57
O=C(COC(=O)c1cccs1)c1ccc2c(c1)OCCO2,>77,0.29*
COc1ccc(N=c2oc3c(OC)cccc3cc2C(=O)NCc2ccco2)c(OC)c1,2.1*,>57
CCSc1nc2cc(OC)c(OC)cc2c(=O)n1CC,>77,>57
Cc1cc2oc(=O)cc(CN3CCCCC3C)c2c(C)c1Cl (stereo not given),>77,>57
CCCc1ccc(S(=O)(=O)NCCc2ccncc2)cc1,7.1*,>57
COc1ccc2nc(-c3ccccc3)[nH]c2c1,.,6*
CCCC(C(=O)NCc1ccco1)N(C(=O)CNS(=O)(=O)c1ccccc1)c1ccccc1OC (stereo not given),15*,>57
Cc1cc(N=Cc2c(O)n(-c3ccc4c(c3)OCO4)c(=O)c3ccccc23)ccn1,11*,>57
Cc1ccc(-n2c(SCC(=O)NCC3CCCO3)nc3n[nH]c(C)c3c2=N)cc1Cl (stereo not given),14*,>57
Cc1cccc(N(C)S(=O)(=O)c2ccc3[nH]c(=O)c(=O)[nH]c3c2)c1,11*,.
SMILES,GBA activity,PK Bst
Cc1nn(-c2ccccc2)c2c1C(O)n1c(nc3ccccc31)S2 (stereo not given),>77,>57
Cc1ccc(Cl)cc1NC(=O)CC(O)(C(F)(F)F)C(F)(F)F,.,>57
CCCC(=O)N1CCN(c2ccc(NC(=O)c3cc4ccccc4o3)cc2Cl)CC1,4.2*,>57
COc1ccc(C(=O)Nc2nnc(C(F)(F)F)s2)cc1,3.3*,.
CCc1ccc(C2=Nn3c(nnc3-c3cccs3)SC2)cc1,8.2*,i
Cc1csc(SCC(=O)c2cc(C)n(Cc3cccs3)c2C)n1,>77,3.2*
c1cnc(N2CCN(c3ncnc4c3oc3ccccc34)CC2)nc1,5.7*,>57
COc1ccc(N(CC(=O)NC2CCCCCC2)S(=O)(=O)c2c(C)nn(C)c2C)cc1,>77,>57
CCc1ccc2oc(-c3cc(N=Cc4cccc(OC)c4O)ccc3O)nc2c1,>77,1.3*
CCC1CCCCN1C(=O)CSc1nnc(-c2cccs2)o1 (stereo not given),>77,>57
CCCc1cc(N2CCN(c3ccccn3)CC2)n2nc(C)c(-c3ccccc3)c2n1,.,>57
O=C(Nc1nnc(C2CCCCC2)s1)c1cccs1,>77,>57
Cc1ccc2c(CC(=O)OCc3csc(C)n3)coc2c1,>77,>57
O=C(COC(=O)c1cncc(Br)c1)NCCC1=CCCCC1,>77,>57
NC(=O)c1ccsc1NC(=O)C1CCCN1S(=O)(=O)c1ccc(Cl)cc1 (stereo not given),>77,i
O=C1CC(c2cccs2)Cc2nc(NCC3CCCO3)ncc21 (stereo not given),>77,>57
O=S(=O)(Nc1ccc2c(c1)OCCO2)c1cnc[nH]1,>77,>57
CC1(C)CC(n2c(=S)[nH]c3ccccc3c2=O)CCO1 (stereo not given),i,>57
Cc1cc(C(=O)COC(=O)c2n[nH]c3ccccc23)c(C)n1C,>77,?
CC1CCCCC1NC(=O)CSc1nnc(-c2ccccc2)n1N (stereo not given),>77,>57
Cc1cccc(-c2c3c(=O)n(C)c(=O)n(C)c3c3cccnn23)c1,>77,>57
CCOC(=O)C1(c2nc(N)cs2)COC(=O)C1 (stereo not given),.,>26
C=CCn1c(C)cc(C(=O)CSc2nnc(Cc3ccccc3)o2)c1C,.,>57
O=C(O)c1cc(NCc2cccs2)ccc1N1CCOCC1,>77,>57
CCCNC(=O)c1c(N)n(-c2cc(OC)cc(OC)c2)c2nc3ccccc3nc12,>77,>57
CS(=O)(=O)N(CCc1ccccc1)CC(=O)NCc1ccco1,>77,>57
